PubChem BioAssay (NCATS)
Inconclusive results are not listed. Activity calls are given as the source filed them. Calls come from the whole dose curve; as a rule, active = well fitted curve in the direction sought with a large enough effect; inconclusive = small, poorly fitted or top-dose-only effect, or another doubt; inactive = no such curve, though single readings can be large; an effect the other way counts as inactive or inconclusive.

Tests used:
[1] = Cellular Toxicity (caspase-3) Renal Proximal Tubule (AID 667); settings: renal proximal tubule cells; at 91.7 µM (top of the series), primary cells freshly taken from rat, solvent-only wells 0%, staurosporine 100% unless noted;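 note: cells exposed to compound for 16 hours at 37 °C before detection; 0% = DMSO basal and 100% = 10 µM staurosporine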
How it was run: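 Caspase 3/7 activation measured by luminescent aminoluciferin release in primary rat proximal tubule cells after 16 hr compound exposure at 37 °C. AC50 from Hill-fitted concentration-response, scaled between DMSO and 10 uM staurosporine.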

[2] = molecular target: Cytochrome P450 3A4 (Homo sapiens) (UniProt P08684); assay: qHTS Assay for Inhibitors and Substrates of Cytochrome P450 3A4 (AID 884); note: % is set by controls: 0 for no effect and ±100 for the full control effect; nearly all actives have a fitted effect of over 50% in size
Cytochrome P450 3A4 (Homo sapiens), sequence (P08684 whole entry, looked up): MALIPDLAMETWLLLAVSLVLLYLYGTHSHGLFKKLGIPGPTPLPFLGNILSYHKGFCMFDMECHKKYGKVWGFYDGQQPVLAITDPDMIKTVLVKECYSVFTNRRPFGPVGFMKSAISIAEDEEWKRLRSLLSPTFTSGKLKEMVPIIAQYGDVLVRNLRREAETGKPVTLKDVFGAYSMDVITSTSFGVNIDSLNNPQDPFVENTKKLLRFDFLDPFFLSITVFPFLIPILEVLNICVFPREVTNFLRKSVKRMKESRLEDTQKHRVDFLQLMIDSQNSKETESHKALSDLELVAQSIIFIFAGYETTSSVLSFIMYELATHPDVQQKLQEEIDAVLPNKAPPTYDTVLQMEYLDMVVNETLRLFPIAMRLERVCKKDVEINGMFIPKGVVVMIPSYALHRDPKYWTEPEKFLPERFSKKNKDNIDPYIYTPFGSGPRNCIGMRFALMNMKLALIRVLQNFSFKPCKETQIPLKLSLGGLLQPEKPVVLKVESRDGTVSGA
How it was run: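 Luminescent readout of luciferin produced by CYP3A4 (20 nM) dealkylation of Luciferin-PPXE, 25 uM (its KM). NADPH-driven reaction ran 60 min at RT after 10 min compound preincubation; data scaled to 57 uM ketoconazole as 100% inhibition.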

[3] = Confirmation and Secondary Assay for Modulators of Hemoglobin Beta Chain Splicing at IVS2 654 locus (AID 910);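 note: HeLa cells stably carrying EGFP split by mutant beta-globin IVS2-654 intron; % of control where 0% means no effect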
How it was run: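 HeLa cells stably expressing EGFP interrupted by β-globin IVS2-654 intron, seeded overnight in Opti-MEM/2% FCS, then treated 2 days at 37 °C. Restored splicing read as total peak GFP intensity per well by laser scanning cytometry (488 nm excitation, 500–520 nm emission); 500 nM antisense PNA as control.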

[4] = Cell Viability - LYMP2-001 (AID 921);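 note: 0% = DMSO only and full inhibition = tetraoctylammonium bromide control wells; nearly all actives have a fitted effect of over 70% in size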
How it was run: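 Cellular ATP loss read by luciferase luminescence after 24 h compound exposure at 37 C in complete medium. LYMP2-001 lymphoblastoid cells, 2500/well; qHTS concentration-response data fitted with Hill equation for AC50.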

[5] = Confirmation and Secondary Assay for Modulators of Hemoglobin Beta Chain Splicing at IVS2 705 locus (AID 930);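 note: HeLa cells stably expressing the EGFP-705 splicing reporter; GFP fluorescence per well restored by corrected splicing of the IVS2-705 intron in EGFP; % of control where 0% means no effect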
How it was run: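 HeLa EGFP-705 reporter; 500 cells/well, o/n 37C 5% CO2; cpd 2 d; 488 ex/500-520 em laser scan; total peak GFP intensity/well. Ref: 500 nM […] antisense PNA.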

[6] = MultiTox-Fluor Cytotoxicity Assay - LYMP1-001 - Dead Cells (AID 946)
How it was run: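 Cytotoxicity as increased dead-cell protease fluorescence (bis-AAF-R110, 485/520 nm), read 60 min after MultiTox-Fluor reagent. Human lymphoblastoid line exposed 16 h; Hill-fitted AC50, with DMSO as 0% and 15 uM tetraoctylammonium bromide as 100%.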

[7] = MultiTox-Fluor Cytotoxicity Assay - LYMP1-001 - Live Cells (AID 947);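 note: 0% = DMSO only and full inhibition = tetraoctylammonium bromide control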
[8] = Cell Viability - LYMP1-002 - Assay at 16 hr (AID 948);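 note: 0% = DMSO alone and full effect = 92 µM tetraoctylammonium bromide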
How it was run: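 ATP luminescence (CellTiter-Glo) was measured after 16 hr compound exposure at 37 C of 2500 lymphoblastoid LYMP1-002 cells per well. Concentration-response curves were fitted with the Hill equation to give AC50.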

[9] = MultiTox-Fluor Cytotoxicity Assay - LYMP1-002 - Live Cells (AID 955);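 note: cells exposed to compound for 16 hours; % is set by controls: 0 for no effect and ±100 for the full control effect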
How it was run: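 In this qHTS viability format, lymphoblastoid cells (LYMP1-002, human) received compound for 16 hr at 37 C. Fluorogenic GF-AFC cleavage by viable cells was detected at 405/510 nm after 1 h at room temperature.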

[10] = MultiTox-Fluor Cytotoxicity Assay - LYMP1-002 - Dead Cells (AID 960); note: nearly all actives have a fitted effect of over 60% in size
How it was run: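 Concentration-dependent increases in membrane-leaked protease activity are quantified in LYMP1-002 cells after 16 hr treatment; values are normalized against DMSO and tetraoctylammonium bromide (15 uM) controls and AC50 derived by Hill modeling.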

[11] = MultiTox-Fluor Cytotoxicity Assay - LYMP1-003 - Dead Cells (AID 961); note: nearly all actives have a fitted effect of over 70% in size
How it was run: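 Dead-cell protease release, detected as bis-AAF-R110 fluorescence at 485/520 nm, was measured in LYMP1-003 cells after 16 h compound treatment at 37 C. AC50 values came from Hill-modeled qHTS curves normalized to DMSO (0%) and 15 uM tetraoctylammonium bromide (100%).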

[12] = MultiTox-Fluor Cytotoxicity Assay - LYMP1-003 - Live Cells (AID 962);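 note: cells exposed to compound for 16 hours at 37 °C; 0% = DMSO only and full loss = 92 µM tetraoctylammonium bromide; cytotoxic hits lower the live-cell protease signal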
How it was run: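 Human lymphoblastoid line LYMP1-003 in complete culture medium, treated 16 hr with titrated compounds. Viable cells quantified via cell-permeant GF-AFC substrate fluorescence; AC50 derived by Hill fitting.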

[13] = Cell Viability - LYMP1-003 - Assay at 24 hr (AID 963);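 note: plate controls were DMSO only for no effect and tetraoctylammonium bromide positive control for full effect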
How it was run: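 The lymphoblastoid line was treated with titrated compounds for 24 hours, and viable cell number estimated from luciferase-based ATP luminescence.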

[14] = Cell Viability - LYMP1-003 - Assay at 40 hr (AID 964); note: % is set by controls: 0 for no effect and ±100 for the full control effect; nearly all actives have a fitted effect of over 60% in size
How it was run: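 Acute toxicity is scored as a concentration-dependent loss of intracellular ATP in LYMP1-003 cells (2500/well, complete medium) after 40 hr at 37 C, measured by CellTiter-Glo luminescence; AC50 values derive from standard Hill modelling.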

[15] = Cell Viability - LYMP2-003 (AID 965);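 note: cells exposed to compounds for 24 h before reading; 0% = DMSO only and full effect = 92 µM tetraoctylammonium bromide; nearly all actives have a fitted effect of over 50% in size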
How it was run: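 CellTiter-Glo luminescence quantified ATP loss after 24 h compound treatment of LYMP2-003 lymphoblastoid cells at 37 C. Titration series were fitted with the standard Hill equation to give AC50.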

[16] = Cell Viability - LYMP2-004 (AID 966);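 note: plate controls were DMSO only for no effect and tetraoctylammonium bromide control for full effect; nearly all actives have a fitted effect of over 65% in size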
How it was run: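 Viable-cell number estimated from ATP luminescence (CellTiter-Glo) in 2500 human lymphoblastoid cells/well after 24 hr at 37 C with compound. AC50 fitted to the standard Hill equation.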

[17] = Cell Viability - LYMP2-005 (AID 967);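 note: plate controls were DMSO only for no effect and 92 µM tetraoctylammonium bromide control for full effect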
How it was run: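 LYMP2-005 human lymphoblastoid cells (2500/well) were treated with compounds for 24 h at 37 C. Intracellular ATP was then measured by CellTiter-Glo luminescence after 30 min at room temperature. AC50 values came from Hill-equation fits of qHTS concentration-response data.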

[18] = Cell Viability - LYMP2-009 (AID 968);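 note: 0% = DMSO alone and the full-kill end = tetraoctylammonium bromide at 92 µM; nearly all actives have a fitted effect of over 55% in size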
[19] = Cell Viability - LYMP2-011 (AID 969);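 note: 0% = DMSO only and full inhibition = 92 µM tetraoctylammonium bromide; nearly all actives have a fitted effect of over 60% in size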
How it was run: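 Cells seeded at 2500 per well rest 5 hr before compound addition, then incubate 24 hr at 37 C. CellTiter-Glo reagent is added for 30 min at room temperature before luminescence detection.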

[20] = Cell Viability - LYMP2-013 (AID 970);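 note: 0% = DMSO only and full inhibition = tetraoctylammonium bromide control; nearly all actives have a fitted effect of over 55% in size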
How it was run: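 In complete culture medium, human lymphoblastoid cells were dosed for 24 hr at 37 C, with tetraoctylammonium bromide (6.4pM to 92 uM) as positive control. Viability reflects luciferase-based ATP signal; AC50 derived from concentration-response curves.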

[21] = Cell Viability - LYMP2-015 (AID 971);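 note: 0% = DMSO only and full effect = 92 µM tetraoctylammonium bromide; nearly all actives have a fitted effect of over 55% in size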
How it was run: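 AC50 values reflect Hill-model fits of ATP-based luminescence (CellTiter-Glo) from a human lymphoblastoid line, 2500 cells/well, treated 24 hr at 37 C.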

[22] = Cell Viability - LYMP2-017 (AID 972);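 note: cells exposed to compound for 24 hours at 37 °C; % is set by controls: 0 for no effect and ±100 for the full control effect; nearly all actives have a fitted effect of over 55% in size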
How it was run: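 In this qHTS format, lymphoblastoid cells in complete medium receive test compound for a day at 37 C before ATP content is quantified by luciferase luminescence. Reported AC50 figures come from standard Hill-equation curve fitting.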

[23] = Cell Viability - LYMP2-021 (AID 974)
How it was run: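 In qHTS format, compounds are tested against 2500 lymphoblastoid cells per well for 24 h; viable cell number is inferred from ATP-driven luciferase light, and Hill-equation fitting yields AC50 values.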

[24] = Cell Viability - LYMP2-023 (AID 975)
How it was run: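 In this qHTS, ATP-based luciferase luminescence (CellTiter-Glo) is quantified in human lymphoblastoid cells after 24 hr compound treatment at 37 C; tetraoctylammonium bromide serves as positive control. Concentration-response curves are Hill-fitted to give AC50.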

CCCCOC(=O)c1ccccc1C(=O)OCCCC
inactive: caspase-3 activation [1] -0.0975% [at 91.7 µM] | Potency [2] | Potency [3] | Potency [4] | Potency [5] | Potency [6] | Potency [7] | Potency [8] | outcome [9] | Potency [10] | Potency [11] | Potency [12] | Potency [13] | Potency [14] | Potency [15] | Potency [16] | Potency [17] | Potency [18] | Potency [19] | Potency [20] | Potency [21] | Potency [22] | Potency [23] | Potency [24]
